CendR NRP1 mod – NRP-1/CendR interaction modulation. FAM-RPARPAR peptide binding to NRP-1, fluorescence polarization. inhibition, % at 25 µM. 0.85% of 360,000 active;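 active = inhibition or corrected inhibition above about 18%, plus a signal ratio from 0.5 to 1.5, limit read from the data, passing the limit was not always enough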
Target sequence (O14786 whole entry, looked up): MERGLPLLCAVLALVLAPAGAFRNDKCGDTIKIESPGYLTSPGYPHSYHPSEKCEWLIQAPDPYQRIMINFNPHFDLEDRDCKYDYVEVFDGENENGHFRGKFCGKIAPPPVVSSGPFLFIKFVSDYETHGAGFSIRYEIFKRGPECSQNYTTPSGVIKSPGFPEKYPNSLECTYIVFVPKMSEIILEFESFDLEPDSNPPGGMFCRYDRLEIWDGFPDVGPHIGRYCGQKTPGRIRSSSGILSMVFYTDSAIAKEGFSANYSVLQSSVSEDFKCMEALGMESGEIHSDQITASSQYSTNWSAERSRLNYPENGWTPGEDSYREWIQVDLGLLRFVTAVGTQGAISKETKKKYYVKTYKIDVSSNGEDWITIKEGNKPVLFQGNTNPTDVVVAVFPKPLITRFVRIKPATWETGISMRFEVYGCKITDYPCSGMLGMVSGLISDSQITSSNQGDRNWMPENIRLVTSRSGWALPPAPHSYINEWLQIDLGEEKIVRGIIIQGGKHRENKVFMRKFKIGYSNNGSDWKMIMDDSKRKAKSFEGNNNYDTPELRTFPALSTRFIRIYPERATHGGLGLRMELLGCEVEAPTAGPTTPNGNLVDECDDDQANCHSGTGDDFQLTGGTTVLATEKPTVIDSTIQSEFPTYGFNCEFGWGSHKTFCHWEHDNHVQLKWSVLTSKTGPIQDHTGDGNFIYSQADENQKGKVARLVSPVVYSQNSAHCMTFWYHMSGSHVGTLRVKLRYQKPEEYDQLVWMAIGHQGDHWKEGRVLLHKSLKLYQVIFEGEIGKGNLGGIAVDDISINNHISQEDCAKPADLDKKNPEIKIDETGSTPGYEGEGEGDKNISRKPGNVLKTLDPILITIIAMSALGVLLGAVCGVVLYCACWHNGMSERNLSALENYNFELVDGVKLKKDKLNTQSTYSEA
ARNT TACC3 PPI – disrupts binding between human ARNT and TACC3; Q9Y6A5; AlphaScreen His-ARNT PAS-B/GST-TACC3 binding, luminescence; TACC3 fragment carries E629A point mutation; AID 623870; inhibition, % at 9.99 µM; 0.66% of 390,000 active;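 active = mean inhibition of replicates at least 50% and at least half of replicates each reaching 50%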;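 note: 0% = complete ARNT plus TACC3 wells and 100% = ARNT alone without TACC3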
PglD DTNB – blocks C. jejuni PglD acetyltransferase activity; purified PglD enzyme, DTNB colorimetric CoA detection; 0.098% of 360,000 active; inhibition, % at 12.5 µM; in the data active = inhibition above about 16%, passing the limit was not always enough
PDI inh – inhibitors of human protein disulfide isomerase; 0.052% of 350,000 active; AID 588391; inhibition, % at 10 µM; PDI insulin aggregation turbidity, A650, 90 min;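 active = mean inhibition across replicates of 30% or more, whatever share of single replicates reach that level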
ALR inh – inhibitors of human sulfhydryl oxidase ALR; P55789; purified ALR, DTT oxidation, H2O2 HRP-luminol luminescence; inhibition, % (concentration not given with the values); 3.8% of 290,000 active; AID 485317;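 active = mean replicate inhibition above about 79%, with every replicate also reaching it, limit read from the data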
ERp5 inh – inhibitors of human ERp5; inhibition, % at 9.99 µM; AID 651711; 0.05% of 350,000 active; ERp5 insulin aggregation, absorbance 650 nm, 90 min; Q15084;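 active = mean replicate inhibition above about 25%, with every replicate also reaching it, limit read from the data, passing the limit was not always enough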
An asterisk follows results filed as active; ? = inconclusive; · = no result given; + = active, no number; ! = repeats disagree. Only a selection was taken, and hits are over-represented in it overall.

SMILES	CendR NRP1 mod	ARNT TACC3 PPI	PglD DTNB	PDI inh	ALR inh	ERp5 inh
O=C(N/N=C/c1c(O)ccc2ccccc12)c1ccc[n+](CCO)c1	-21	64*	·	-2	?	1
CCc1nc(Nc2ccccc2O)c2oc3ccccc3c2n1	15	-8	-3	-8	-5	6
Cc1cccc2nc(-c3ccco3)c(Nc3ccccc3)n12	-10	-2	4	8	·	8
O=C(Cc1ccccc1)NC(NCCc1ccccc1)C(Cl)(Cl)Cl (centres undefined)	22*	-8	-7	26	-19	·
CC(C)CC(C(=O)O)C(C)CC(=O)Nc1ccn(-c2ccccc2)n1 (centres undefined)	-1	2	0	2	2	·
C[C@H](NC(=O)OC(C)(C)C)c1nnc(SCC(=O)Nc2cccc(Cl)c2)o1	10	0	-2	7	96*	·
Nc1nnc(SCC(=O)Nc2cccc(Cl)c2)s1	-2	-5	·	-1	·	-1
CC(/C=N/n1c(-c2cc(C)[nH]n2)n[nH]c1=S)=C\c1ccccc1	-5	2	·	7	61	·
Cc1noc(C)c1S(=O)(=O)Nc1cccc2c1O[C@H](CN(C)C(=O)Nc1ccc3c(c1)OCO3)[C@H](C)CN([C@@H](C)CO)C2=O	·	-3	-6	·	·	-3
COc1cc2cc(Oc3ccc4ccc(=O)oc4c3)c(=O)oc2cc1O[C@@H]1O[C@H](CO)[C@@H](O)[C@H](O)[C@H]1O	-49	-24	-3	3	40	·
Cc1cccc(-n2c(CCn3nc(C)c([N+](=O)[O-])c3C)n[nH]c2=S)c1	-9	2	1	-4	92*	2
CN1CCN(CCC(=O)N/N=C/c2cc([N+](=O)[O-])ccc2O)CC1	-14	75*	·	0	·	·
C=CCn1c(SCC(=O)c2ccc(O)c(O)c2)nnc1-c1cccc(Cl)c1	-41	-1	0	-1	98*	3
O=C(CCl)c1cc2c3c(c1)CC(=O)N3CCC2	-2	2	3	?	98*	1
Cc1ccc(CNS(=O)(=O)c2ccc3c(c2)NC(=O)CS3)cc1	5	-2	3	-5	7	0
Cc1ccc(OCC(=O)Nc2nc(-c3ccccn3)cs2)c(C)c1	-15	11	-1	9	-6	3
CCN(CC)CCCn1c2c(c(SCC(=O)Nc3cccc(C(C)=O)c3)nc1=O)CCC2	9	-3	-4	8	99*	-1
COc1ccc(S(=O)(=O)N(C)C[C@@H]2Oc3ccc(NC(=O)C4CC4)cc3CC(=O)N([C@H](C)CO)C[C@H]2C)cc1	·	-2	4	·	·	2
Cc1noc(C)c1S(=O)(=O)N(C)C[C@@H]1Oc2ccc(N(C)C)cc2CC(=O)N([C@@H](C)CO)C[C@H]1C	·	3	-3	·	·	1
C[C@@H]1CN([C@H](C)CO)S(=O)(=O)c2ccc(C#CC3CC3)cc2O[C@@H]1CN(C)S(C)(=O)=O	·	-2	2	·	·	3
Cc1c(OCc2nn[nH]n2)ccc2c3c(c(=O)oc12)CCC(C)C3 (centres undefined)	-25	·	0	-2	98*	·
Nc1n[nH]c(N)c1N=Nc1cccc(F)c1	-11	1	-3	-5	·	·
CCOC(=O)c1ccc2ncc(C(=O)OCC)c(NCCN3CCOCC3)c2c1	5	-10	0	17	-9	0
C#CCOCCOCCOCCNc1nc(N2CCN(C(=O)[C@H](CCCCN)n3cc([C@@H](N)C(C)CC)nn3)CC2)nc(N2CCN(C(=O)[C@H](Cc3ccc(O)cc3)n3cc([C@@H](N)CC(C)C)nn3)CC2)n1 (some centres undefined)	1	30*	2	8	-21	-4
C[C@@H]1CCCCO[C@@H](CN(C)C(=O)CCC(F)(F)F)[C@@H](C)CN([C@H](C)CO)C(=O)c2cc(NS(=O)(=O)c3ccc(Cl)cc3)ccc2O1	·	-4	9	·	·	3
SMILES	CendR NRP1 mod	ARNT TACC3 PPI	PglD DTNB	PDI inh	ALR inh	ERp5 inh
CCOC(=O)CSc1cc(C)nc2ccc(OC)cc12	19	-6	·	-4	98*	2
Nc1ccc2nc(SCc3cccc(F)c3)sc2c1	6	3	-6	-1	99*	6
CCOC(=O)c1ccc(N=C2NC(=O)CS2)cc1	1	-4	2	14	98*	·
Nc1cccc(C(=O)Nc2ccc3nc(-c4cccnc4)[nH]c3c2)c1	-3	8	·	2	99*	-2
CCN1CCCc2cc(CN(CCN3CCOCC3)C(=S)Nc3cccc(Cl)c3)ccc21	-15	-3	-4	-6	·	4
CCC(=O)N1[C@H](CO)[C@H](c2ccccc2-c2cccc(C)c2)[C@@H]1C#N	·	·	·	·	·	0
NCCSc1c(-c2ccccc2)[nH]c2ccccc12	0	-2	1	·	97*	8
Cc1nnc(NC(=O)c2ccc(S(=O)(=O)N(C)Cc3ccccc3)cc2)o1	5	46*	-2	-5	-2	·
COc1cc(CN2[C@@H]3CNC[C@H]2C3c2ccc(/C=C/c3ccccc3)cc2)cc(OC)c1 (some centres undefined)	·	·	·	·	·	1
Cc1ccc2cc(CN(c3ccccc3C)S(=O)(=O)c3ccccc3)c(=O)[nH]c2c1	25*	-4	-5	-6	-8	6
COc1ccc(N2CCN(CCCn3c(=S)[nH]c4ccccc4c3=O)CC2)cc1	7	15	·	-6	95*	1
COc1ccc(/C=N/Nc2ccccn2)cc1OC	10	22	-6	-2	99*	5
Oc1ccccc1/C=N/Nc1ccccc1	0	10	·	14	99*	4
COc1ccccc1CNC(=O)c1cc(-c2ccccc2)nn1CC1CC(c2cccc([N+](=O)[O-])c2)=NO1 (centres undefined)	-26	-13	-4	-9	-4	2
COc1cc(C(=O)Nc2nc3ccccc3[nH]2)cc(OC)c1OC	5	1	1	0	1	·
C=CCN1C=C2C(=O)C(C)(OC(=O)CC)C(=O)C=C2C=C1CCCC (centres undefined)	6	7	-1	13	·	-5
S=c1[nH]ncn1/N=C/c1ccc(N2CCOCC2)cc1	12	0	0	0	99*	·
S=c1[nH]nc(-c2ccco2)n1C1CCCCC1	-2	1	·	24	95*	·

Screens deposited in PubChem by several laboratories.
